# From PubChem
# This is a sample that favours compounds with a hit; in the whole collection about 8.2% have one here.
# KB-V1 MDR tox: qHTS assay for MDR1-selective chemotherapeutics: Primary screen using the drug-selected MDR subline cells KB-V1 | 400,000 compounds, 3.4% hits | KB-V1 MDR cells viability, CellTiter-Glo, 72 h | Potency, µM (titrated, usually from 46.1 µM), most hits filed as cytotoxic; further: on the % scale 0 is the no-effect control and ±100 the full control effect; nearly all actives have a fitted effect of over 60% in size
#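 Drug-selected KB-V1 cells, grown in DMEM lacking phenol red with 10% FBS, receive compound titrations; after three days at 37 degrees C, surviving cell ATP is quantified by CellTiter-Glo luminescence and responses normalized and curve-fitted.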
# MCF10A rereplic: A quantitative high throughput screen for small molecules that induce DNA re-replication in MCF 10a normal breast cells; MCF 10A DNA re-replication, Hoechst nuclear intensity, 48 h; Potency, µM (highest dose often 46.1 µM), for the others: at the top dose activity, positive = re-replication, usual class: activators; 350,000 compounds, 2.9% hits; further: % of control where 0% means no effect; nearly all actives have a fitted effect of over 50% in size
# KB-3-1 tox: qHTS assay for MDR1-selective chemotherapeutics: Primary screen using the parental adenocarcinoma cell KB-3-1; KB-3-1 viability, CellTiter-Glo ATP luminescence, 72 h; Potency, µM (titrated, usually from 46.1 µM), hits mostly cytotoxic; 400,000 compounds, 1.4% hits; further: on the % scale 0 is the no-effect control and ±100 the full control effect; nearly all actives have a fitted effect of over 60% in size
#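 Multi-concentration cytotoxicity screen in KB-3-1 cells grown in DMEM lacking phenol red with 10% FBS. After 72 h at 37 °C with compound, ATP-dependent luminescence was recorded.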
# ELG1 repair inh: qHTS screen for small molecules that inhibit ELG1-dependent DNA repair in human embryonic kidney (HEK293T) cells expressing luciferase-tagged ELG1 | Potency, µM (doses to about 46.1 µM), without a hit: at the top dose activity change, negative = inhibition, actives largely listed as inhibitors | HEK293T ELG1-luciferase reporter, luminescence, 16 h; DNA damage induced by 5-fluorouridine | AID 504467, 2011 | 330,000 compounds, 2.3% hits; further: on the % scale 0 is the no-effect control and ±100 the full control effect; nearly all actives have a fitted effect of over 55% in size
#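 Quantitative HTS, concentration-response format. 2,000 cells/well co-treated with 5-fluorouridine and compound, 16 hr in 5% CO2 at 37 °C; ONE-Glo luminescence read after 30 min.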
# SW480 rereplic: A quantitative high throughput screen for small molecules that induce DNA re-replication in SW480 colon adenocarcinoma cells; SW480 DNA re-replication, Hoechst DNA content imaging, 48 h; Potency, µM (highest dose often 46.1 µM), inactives show top-dose re-replication activation, usual class: activators; 340,000 compounds, 1.8% hits; further: % of control where 0% means no effect; nearly all actives have a fitted effect of over 55% in size
#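 First, 250 cells per well were seeded. Next, compound or vehicle (23 nL) was pinned in, plates sat 48 hr at 37 C. Finally Hoechst was added for 40 min before fluorescence scanning.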
# * marks the source's active call; other numbers are inactive results; i = inactive; u = inconclusive; x = no result shown; ! = not confirmed by another sample; [ ] = remark or other dose. The call rests on the fitted dose curve; in most records, active means well fitted curve in the direction sought with a large enough effect; inconclusive means small, poorly fitted or top-dose-only effect, or another doubt; inactive means no such curve, though single readings can be large; an effect the other way counts as inactive or inconclusive. Potency means the concentration at half of the fitted maximal effect.
SMILES,KB-V1 MDR tox,MCF10A rereplic,KB-3-1 tox,ELG1 repair inh,SW480 rereplic
Cc1ccc(CN2C(=O)CCC2(C)c2nnnn2-c2ccc3c(c2)OCCO3)cc1 (centres undefined),i,x,i,x,x
Cc1cccc(C(=O)Nc2ccc(C(=O)Nc3ccc(O)cc3)cc2)c1,i,14.6µM*,i,8.4%,-0.7%
CN(/N=C\c1ccc(O)c(O)c1)c1nc(-c2ccccc2)cc(-c2ccccc2)n1,u,u,i,13µM*,18.4µM*
O=C(CSc1ncn[nH]1)Nc1ccccc1-c1ccccc1,u,256.0%[0.0737 µM],i,-9.5%,-13.6%
CCOc1ccc(Nc2cc(=O)oc3ccccc23)cc1,13µM*,-2.8%,i,u,-2.6%
COc1ccccc1NC(=O)Cn1cnc2sc(C(=O)Nc3cc(OC)c(OC)c(OC)c3)c(C)c2c1=O,i,10.2%,i,8.2µM*,-16.3%
Cc1ccc(NC(=O)CN2C(=O)COc3ccc(C)cc32)nc1,14.6µM*,-2.6%,i,1.5%,-1.8%
COCCCNC(=O)c1cnn(-c2ccccc2Cl)c1C1CCN(C(=O)OC(C)(C)C)CC1,i,x,i,x,x
O=c1[nH]c2ccccc2nc1NCc1ccccc1,i,1.8%,i,u,1.8%
O=C(N/N=C/c1sc(N2CCOCC2)nc1-c1ccccc1)c1ccccc1O,u,u,u,18.4µM*,u
Cc1cccc2cc(/C=N/NC(=O)c3ccccc3O)c(Cl)nc12,u,7.31µM*,i,23.1µM*,x
COc1ccc(OC)c(NC(=O)c2cc3cccc(OC)c3oc2=O)c1,i,x,i,x,x
Cc1cccc(CN2C(=O)/C(=C\c3ccc(C(=O)NCCN4CCOCC4)cc3)Sc3ccccc32)c1,u,u,i,20.6µM*,23.1µM*
CCN(CC)CCn1c(NS(=O)(=O)c2ccc(C)cc2)nc2ccccc21,20.6µM*,6.8%,i,29.8%,-5.7%
O=C(Nc1ccccc1)Nc1nnc(Cc2ccccc2F)s1,i,0.5%,i,21.5%,-0.6%[9.22 µM]
COc1ccc(CCNC(=O)c2ccccc2NC(=O)CN2CCN(c3ccccc3O)CC2)cc1,u,u,i,5.17µM*,-76.0%
N#CC1=C(N)Oc2cc(N)ccc2C1c1ccc(F)cc1 (centres undefined),i,u,u,u,u
CC(Sc1nnc(-c2cccnc2)n1N)C(=O)Nc1ccc2c(c1)OCCO2 (centres undefined),i,-1.6%,i,3.3%,20.3%
COc1cc(C(=O)N2CCN(c3ccccc3OC)CC2)c([N+](=O)[O-])cc1OC,u,23.2%,u,-8.3%,u
CC(NCC(O)COc1ccc2ccccc2c1)c1ccccc1 (centres undefined),u,u,u,-20.5%,23.1µM*
CCOC(=O)C[n+]1cccc(Br)c1,i,x,i,x,x
CCOC(=O)C1=C[C@@H](C(C)C)N(S(=O)(=O)c2ccc([N+](=O)[O-])cc2)[C@H]1c1ccccc1,u,x,11.6µM*,x,x
COc1ccc2c(c1OC)C(=O)N1c3ccccc3C(=O)N(c3ccccc3F)C21 (centres undefined),5.8µM*,u,i,u,-5.0%[9.22 µM]
O=C(COc1ccc2oc(-c3ccccc3)cc(=O)c2c1)Nc1ccccc1,i,8.7%,i,u,-0.1%
COc1ccccc1OCCCn1c(=O)oc2ccccc21,i,2.0%,i,u,-5.6%
SMILES,KB-V1 MDR tox,MCF10A rereplic,KB-3-1 tox,ELG1 repair inh,SW480 rereplic
CN(C)S(=O)(=O)c1ccc(N2CCCC2)c(C(=O)Nc2ccccc2N2CCOCC2)c1,u,2.5%,i,-7.2%,6.9%
CC1(C)CC(=O)C2=C(C1)NC(SCC(=O)Nc1ccccc1)=C(C#N)C21CCCCC1,20.6µM*,25.5%,u,u,0.8%
CN1CCN(c2nc3c(S(=O)(=O)c4ccccc4)nnn3c3ccsc23)CC1,i,x,i,x,x
C/C(=N\NC(=O)c1ccc(-n2cnnn2)cc1)c1ccc(C)cc1,i,u,i,-6.4%,1.2%
Cc1cccc(N2CCN(C(=O)Cn3cnc4sc(C)c(S(=O)(=O)N5CCN(c6ncccn6)CC5)c4c3=O)CC2C)c1 (centres undefined),u,x,i,x,x
O=C(C[n+]1cc(-c2ccccc2)n2c1CCC2)Nc1nc(-c2ccc(F)cc2)cs1,i,7.6%,20.6µM*,0.6%,-0.2%
CCOC(=O)C1CCN(C(=O)c2ccccc2)C(CC)C1=O (centres undefined),20.6µM*,2.5%,i,x,-5.1%
COc1ccc(Cn2c(C(=O)O)c(CNCc3ccc(C)o3)c3ccc(OC)cc32)cc1,i,x,8.2µM*,x,x
O=C(Nc1cccc(OCC(=O)N2CCOCC2)c1)c1cccc(Cl)c1,i,-2.3%,i,-7.5%,-1.0%
CCCn1c(C(C)NC(C)=O)nc2ccccc21 (centres undefined),i,2.8%,i,0.9%,-11.1%
Cc1c(C)c2cc(Cl)c(OCC(=O)NCCCn3ccnc3)cc2oc1=O,i,-30.4%,i,13.2%,-4.1%
COC(=O)c1ccc2c(=O)[nH]c(COC(=O)c3[nH]c(C)c(C(C)=O)c3C)nc2c1,i,u,i,5.8µM*,u
COc1ccc2nc(NC(=O)C3CCCN(S(=O)(=O)c4cccs4)C3)sc2c1 (centres undefined),i,-1.3%,i,u,8.8%
O=C(NCCc1csc(-c2ccc(F)cc2)n1)c1cccs1,i,x,i,x,x
Cc1ccccc1NC(=O)Cn1cnc2c(oc3ccccc32)c1=O,18.4µM*,3.0%,i,3.2%,1.7%
CCOC(=O)N1CCN(CCC(=O)Nc2ccc(OC)cc2)CC1,i,-0.3%,i,-1.7%,-6.1%
CC[N+]1(CC(=O)c2ccc(OC)cc2)CCCCC1,i,x,i,x,x
Fc1ccc(CN2CCN(C(=S)NCCc3ccccc3)CC2)c(Cl)c1,20.6µM*,23.0%,u,u,1.9%
O=C1Nc2ccccc2Oc2cc([N+](=O)[O-])cc(Oc3ccccc3)c21,i,u,i,-27.7%,15.5%
COc1ccc(-n2c(CNc3ccc(C)cc3)nnc2SCC(=O)Nc2nc(-c3ccccc3)cs2)cc1,i,14.6µM*,i,u,u
